This is an account of results in PubChem BioAssay AID588342 (National Center for Advancing Translational Sciences (NCATS), 2011).

The whole screen tested about 360,000 compounds, of which about 25,000 (6.9%) were called active. Entries that show only a call come without a potency. About 9% were inconclusive and are not listed. Calls come from the whole dose curve; as a rule, active = well fitted inhibition curve with a large enough effect; inconclusive = small, poorly fitted or top-dose-only effect; inactive = flat fitted curve, though single readings scatter. This excerpt belongs to a sample that is enriched for actives.

Sequence of Luciferin 4-monooxygenase (Photinus pyralis) (P08659 whole entry, looked up): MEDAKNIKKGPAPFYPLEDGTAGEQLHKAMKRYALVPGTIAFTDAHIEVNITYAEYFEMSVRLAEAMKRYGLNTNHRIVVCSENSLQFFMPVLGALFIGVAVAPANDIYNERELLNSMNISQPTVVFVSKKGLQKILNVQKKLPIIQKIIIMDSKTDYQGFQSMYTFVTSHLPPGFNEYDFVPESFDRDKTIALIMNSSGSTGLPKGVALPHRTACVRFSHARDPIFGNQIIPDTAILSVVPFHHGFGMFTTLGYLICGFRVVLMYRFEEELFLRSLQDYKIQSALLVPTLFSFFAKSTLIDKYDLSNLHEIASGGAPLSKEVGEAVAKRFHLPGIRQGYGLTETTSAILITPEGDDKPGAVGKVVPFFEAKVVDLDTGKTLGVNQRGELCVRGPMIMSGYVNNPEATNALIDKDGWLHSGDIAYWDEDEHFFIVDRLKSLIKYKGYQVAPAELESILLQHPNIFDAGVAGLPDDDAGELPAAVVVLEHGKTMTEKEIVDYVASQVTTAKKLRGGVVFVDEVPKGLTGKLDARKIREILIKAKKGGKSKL

The target of this experiment is Luciferin 4-monooxygenase (Photinus pyralis) (UniProt P08659). Put plainly: qHTS profiling assay for firefly luciferase inhibitor/activator using purifed enzyme and Km concentrations of substrates (counterscreen for miR-21 project). Note: nearly all actives have a fitted effect of over 55% in size. To be noted: purified FLuc, luminescence inhibition; series mostly up to 57.5 µM. The text has this:
MLPCN Grant: 1 R21 NS059478-01 (miR-21 grant) Assay Provider: NCGC NCGC Assay Overview: Firefly (Photinus pyralis) luciferase is one of the most commonly used transcriptional reporters for a number of reasons. It is considered one of the more dynamically responsive reporters -that is, responsive to changes in reporter transcription - as it requires no post-translational modifications and is enzymatically active directly after protein synthesis (Wood, 1998). Additionally, the half-life of the luciferase protein is short relative to other reporter-gene products (Wood, 1995). Whereas reporters with long half-lives potentially allow for increased signal due to accumulation of reporter-gene product, once accumulated in the cell, dynamic changes in reporter-gene expression may be difficult to detect(Fan and Wood, 2007; Almond et al., 2004). It has been shown that wild-type P. pyralis luciferase has a half-life of approximately […] hours in mammalian cells (Thompson et al., 1991). Firefly luciferase reporter-gene assays are also generally considered one of the most sensitive assay types (Wood, 1995; Wood, 1998). Although light produced in a bioluminescence reaction is of lower intensity than that produced during fluorescence emission, this is offset by little to no background light inherent to luminescent assays. Thus the luciferase reporter can be expressed at much lower levels than fluorescent proteins while still providing robust signal. # However, it was initially observed, in 1991, by Thompson et al., that compounds that resemble the substrates of firefly luciferase (FLuc) can act as competitive inhibitors of the enzyme, and that these compounds, upon interaction with luciferase in the cell, can actually stabilize the protein and increase its half-life. Accumulated intracellular FLuc protein can be measured as an increase in luminescence signal, upon addition of detection reagents (which contain high concentrations of FLuc substrates) commonly used in high-throughput screening. In cell-based reporter gene assays that use FLuc as the reporter gene to quantitate the potential influence of a given compound against the target biology, this apparent increase in luminescence can mistakenly be interpreted as identification of a compound that is active against the target of interest. This is the case for the miR-21 FLuc reporter gene assay used to identify inhibitors of the miR-21 pathway (PubChem AID 2289) - compounds of interest will inhibit miR-21 biogenesis/expression or activity, and are identified by causing an increase in luminescence, due to increased FLuc translation. However, FLuc inhibitory compounds that stabilize the FLuc protein will give an identical read-out, making it difficult to distinguish compounds that are active against the target from those active against FLuc. Previous profiling work to determine the prevalence of compounds that affect FLuc enzymatic activity (PubChem AID 411) identified that ~3% of the MLSMR library (then at ~72K) inhibited FLuc. […] Since the MLSMR had grown to ~350K compounds, and since it was expected that a significant percentage of compounds found active in the miR-21 FLuc assay would be FLuc inhibitors, the library was screened for activity against FLuc using a biochemical assay of purified FLuc and KM concentrations of FLuc substrates (D-luciferin and ATP).
NCGC Assay Protocol Summary: Reagents: 50mM Tris acetate, pH 7.5; 10mM Mg acetate; 10uM D-luciferin (Sigma #L9504); 10uM ATP; 0.01% Tween-20; 0.05% BSA; 10nM P. pyralis luciferase (Sigma #L9506) Control compounds used were two known firefly luciferase inhibitors (compounds (2) and (5) in Auld et al., 2010), and DMSO. […]
(qHTS replaces the single test concentration by a dilution series.)
For the compound `O=C(CCC(=O)N1CC2CCCN2c2ccccc21)NCc1ccccc1Cl` (centres undefined), the Potency entry is “inactive”.
With `CC(C)c1nc2cc(C(=O)NC(C)c3cnn(C)c3)ccc2o1` (centres undefined) the entry was “inactive”; with `COCc1nnc(NC(=O)CS(=O)(=O)Cc2ccccc2)s1`, “inactive”; with `O=C(CCC1N=C2c3ccccc3N=C(SCc3ccccc3F)N2C1=O)NCCc1ccccc1` (centres undefined), “inactive”.
With `COc1cccc(-n2c(SCC(=O)c3c[nH]c4ccccc34)nc3ccccc3c2=O)c1`, the Potency result was “inactive”.
With `Cc1cc(C(=O)OCC(=O)Nc2nccs2)c2ccccc2n1` the entry was “inactive”.
With `c1csc(-c2nnc(COc3ncnc4sccc34)o2)c1` the entry was “inactive”; with `O=C(CCc1ccccc1Cl)Nc1ccc(S(=O)(=O)Nc2nccs2)cc1`, “inactive”.
Take `CCOc1ccc(OCc2ccc(C(=O)N(C)c3ccccc3)o2)cc1`: the Potency result was “inactive”.
For the compound `COc1cc(NC(=O)CN(C)S(=O)(=O)c2ccc3nc(C)sc3c2)cc(OC)c1`, the Potency result was “inactive”.
With `CCOc1ccc(NC(=O)c2ccc(NC(=O)COC(=O)c3ccc(NC(=O)CC#N)cc3)cc2)cc1`, the Potency result was “inactive”.
With `COc1ccc(CCNC(=O)c2c3c(nc4ccccc24)C(=O)N(C2CCCCC2)C3)cc1OC` the entry was “inactive”.
With `COc1ccc(OC)c(NC(=O)C2CCCN(S(=O)(=O)c3ccc4c(c3)CCCC(=O)N4)C2)c1` (centres undefined) the entry was “inactive”.
For `Cc1ccc(C)c(OCC(=O)N2CCN(C(=O)c3ccco3)CC2)c1`, the Potency result was “inactive”.
Regarding `CCOC(=O)N1CCc2c(sc3c2c(=O)n(Cc2ccccc2)c(=O)n3CC(=O)Nc2cccc(C)c2)C1`, the Potency entry was “inactive”.
With `O=C(O)c1ccc(/C=C2\SC(=S)N(NC(=O)c3ccc(Br)cc3)C2=O)cc1` the entry was “inactive”.
For `COc1cc(C(C)=O)ccc1OC(C)C(=O)Nc1ccc(S(=O)(=O)N2CCCC2)cc1` (centres undefined) the value was “inactive”; for `O=C(N/N=C/c1cccc(O)c1)c1cc2c(ccc3ccccc32)o1`, 10.7 µM (active).
For `FC(F)(F)Oc1ccc(-c2cn3cccnc3n2)cc1` the value was 6.01 µM (active); for `Cc1ccc(C(=O)Nc2ncccc2C)cc1S(=O)(=O)N1CCOCC1`, “inactive”.
`O=C(c1c(Cl)cccc1Cl)N1CCN(c2cccc3[nH]ccc23)CC1`: the Potency result is “inactive”.
For `CCCNC(=O)C(CC)n1nc(CC)n2c(cc3oc(C)cc32)c1=O` (centres undefined) the value was “inactive”; for `CC(=O)N1CCc2cc(S(=O)(=O)NC(Cc3ccccc3)C(=O)NCc3ccc(C)cc3)ccc21` (centres undefined), “inactive”; for `CC(C)(COC(=O)Nc1ccccc1)COC(=O)Nc1ccccc1`, “inactive”.
For `COc1ccc(Cl)cc1NC(=O)CSc1nc(-c2cccs2)cc(C(F)(F)F)n1` the value was “inactive”; for `Cc1cc(NC(=O)c2ccco2)c(=O)n(Cc2c(F)cccc2Cl)c1`, “inactive”.
For `Cc1oc2ccc(O)c(CN3CCC(C)CC3)c2c1C(=O)Nc1ccccc1` the value was “inactive”; for `OCCNc1nc(Nc2ccc(Cl)c(Cl)c2)nc2ccccc12`, 6.01 µM (active); for `COc1ccc(C2=NN(c3nc4ccccc4s3)C(=O)C2)cc1`, 9.53 µM (active).
Take `Cc1cc2c(cc1C)C(c1cccc(OC(C)C)c1)CC(=O)N2` (centres undefined): the Potency result was “inactive”.
With `O=C(Nc1ccc2c(c1)CCC2)c1ccc(Br)s1` the figure was 1.9 µM (active).
In the case of `O=C(CCS(=O)(=O)c1cc(Br)cc2c1N(C(=O)C1CC1)CC2)Nc1ccc(Br)cc1F`, the Potency entry is “inactive”.
Turning to `COC(=O)c1ccc(OC)c(Cn2c(=O)n(Cc3ccccc3)c(=O)c3c2c2cc(OC)ccc2n3C)c1`, the Potency result is “inactive”.
As to `COc1cc(OC)cc(C(=O)NNC(=O)CCOc2ccccc2OC)c1`, the Potency entry was “inactive”.
Turning to `CN(CC(=O)Nc1ccc(N2CCOCC2)cc1)CC(=O)Nc1ccccc1[N+](=O)[O-]`, the Potency result is “inactive”.
For `O=C(Nc1cccnc1)c1cc(Cl)ccc1Cl` the value was “inactive”; for `O=C(NNC(=S)NC(=O)c1cn(-c2ccccc2)nc1-c1ccccc1)c1ccncc1`, 13.5 µM (active).
As to `Cc1c(NC(=O)C(=O)N/N=C/c2cccs2)c(=O)n(-c2ccccc2)n1C`, the Potency entry was “inactive”.
For the compound `COc1ccc(C2c3c(oc4ccccc4c3=O)C(=O)N2Cc2ccc3c(c2)OCO3)cc1` (centres undefined), the Potency result is “inactive”.
Consider `CCC(=O)N1CCc2cc(Br)cc(S(=O)(=O)CCC(=O)NCc3ccccc3OC)c21`, for which the Potency entry is “inactive”.
With `CCCCCCn1nnc2sc(-c3ccccc3)cc2c1=O` the entry was “inactive”; with `CCc1ccc(C2N3CC4([N+](=O)[O-])CN2CC([N+](=O)[O-])(C3)C4(C)C)cc1` (centres undefined), “inactive”; with `Fc1ccc(/C=N/Nc2nc(-c3cccnc3)nc3ccccc23)cc1`, 2.13 µM (active).
For `O=c1oc2ccccc2cc1-c1cn(-c2ccccc2)c(=S)[nH]1` the value was 0.849 µM (active); for `CSc1ccc(/C=N/NC(=O)c2cccc(Cl)c2)cc1`, 5.36 µM (active).
For `CC(=O)N/C(=C/c1ccc(OC(F)F)cc1)C(=O)O` the value was “inactive”; for `CCc1cccc(NC(=O)Cn2nc(CC)n3c(cc4cc(C)ccc43)c2=O)c1`, “inactive”; for `COc1ccc(NC(=S)N2CCc3cc(OC)c(OC)cc3C2)cc1`, “inactive”.
For `COc1cccc(C(=O)NNS(=O)(=O)c2ccc(F)cc2)c1`, the Potency entry is “inactive”.
With `O=S(=O)(c1ccc(Br)c2ccccc12)N1CCOCC1` the entry was “inactive”.
With `CCOC(=O)c1ccc(NC(=O)C2CC(=O)N(c3ccc4c(c3)OCCO4)C2)cc1` (centres undefined) the entry was “inactive”; with `COc1ccc(-n2c(=O)c3sc4ccccc4c3n(CC(=O)Nc3cccc(C)c3)c2=O)cc1`, “inactive”; with `COc1ccc(Cl)cc1NC(=O)c1cccc(N2C(=O)C3CC=CCC3C2=O)c1` (centres undefined), “inactive”.
As to `COc1cc2ccccc2cc1C(=O)Nc1ccc(S(=O)(=O)Nc2cc(C)on2)cc1`, the Potency result is “inactive”.
